# Among all 370,000 compounds or so, about 500 (0.14%) were called active. Inconclusive results (about 2%) are left out. The call rests on the fitted dose curve; in most records, active means well fitted activation curve with a large enough effect; inconclusive means small, poorly fitted or top-dose-only effect; inactive means no such curve, though single readings can be large or run the other way. The list comes from a sample in which actives are over-represented; it also holds similar structures and randomly drawn compounds. A call without a number means that no potency is given here.
# Test: qHTS of alpha-syn Inhibitors; further: nearly all actives have a fitted effect of over 65% in size
# Conditions: Yeast expressing alpha-synuclein, BacTiter-Glo, 24 h; Potency: growth rescue; series mostly up to 46.1 µM
# Description: The goal of this project is to identify new chemical probes capable of reversing the toxicity associated with the Parkinson disease-related protein, alpha-synuclein. Compounds will be selected on their ability to restore growth in yeast cells expressing toxic levels of alpha-synuclein. These compounds will provide a complementary approach to deciphering the tangled mechanisms of toxicity and protection that we have uncovered through genome-wide genetic screens and are beginning to uncover in a large-scale proteomics analysis with mass spectroscopy. To this end, a miniaturized assay was developed to be screened against the Molecular Libraries Small Molecule Repository (MLSMR) to discover alpha-synuclein inhibitors. Please note that in the set-up this yeast-based assay compounds that inhibit as alpha-syn, have a read-out as activators. NIH Chemical Genomics Center [NCGC] NIH Molecular Libraries Probe Centers Network [MLPCN] MLPCN Grant: NS060957 Assay Submitter (PI): Susan Lindquist, Whitehead Institute/MIT
# Dispense 2.5 microL yeast galactose medium per 1536-well plate, pin compound, dispense 2.5 microL alpha-synuclein expressing yeast in galactose medium at OD600=0.02 (pregrown in raffinose medium to mid-log phase) per well, incubate for 24 hr at 30 deg C, and cell growth will be measured using 5 microL of Bactiter/Glo reagent to entire plate and read using Luminescence Protocol in ViewLux.
# Potency means the concentration at half of the fitted maximal effect.
row,Compound,Potency
1,CC(=O)c1c(O)c(C)c(O)c(Cc2c(O)c3c(c(C(=O)/C=C/c4ccccc4)c2O)OC(C)(C)C=C3)c1O,inactive
2,O=C(O)/C=C/c1ccc2c(c1)OCO2,inactive
3,COc1ccc(NC(=O)Nc2cccc3cccnc23)cc1,inactive
4,O=C(NCC1=C(c2ccc3ccccc3c2)C[C@@H]2CC[C@H]1N2Cc1ccco1)c1cccs1,3.55 µM (active)
5,Cc1ncoc1C(=O)NCC1=C(c2cccc3ccccc23)C[C@@H]2CC[C@H]1N2Cc1ccco1,inactive
6,C[C@@H]1C[C@@H]2O[C@H]2/C=C\C=C\C(=O)Cc2c(Cl)c(O)cc(O)c2C(=O)O1,7.94 µM (active)
7,CC(=O)NCC1=C(c2ccc3ccccc3c2)C[C@@H]2CC[C@H]1N2Cc1ccco1,inactive
8,c1ccc(Cc2nn3c(Cn4cnc5ccccc54)nnc3s2)cc1,inactive
9,N#Cc1c(Cl)c(Cl)c(Cl)c(C#N)c1Cl,inactive

# From PubChem BioAssay AID652106 (National Center for Advancing Translational Sciences (NCATS), 2013)
